Assay results taken from ChEMBL document CHEMBL1961873, “Compounds: GSK PKIS; Assays: Nanosyn kinase panel” (2012).

Key:
[1] = molecular target: Casein kinase I isoform gamma-2 (Homo sapiens) (UniProt P78368); details: at 1 µM
[2] = molecular target: Casein kinase I isoform gamma-3 (Homo sapiens) (UniProt Q9Y6M4); details: at 0.1 µM
[3] = molecular target: Casein kinase I isoform gamma-3 (Homo sapiens) (UniProt Q9Y6M4); details: at 1 µM
[4] = molecular target: Cyclin-dependent kinase 1 (Homo sapiens) (UniProt P06493); details: at 0.1 µM
Sequence of Cyclin-dependent kinase 1 (Homo sapiens) (P06493 whole entry, looked up): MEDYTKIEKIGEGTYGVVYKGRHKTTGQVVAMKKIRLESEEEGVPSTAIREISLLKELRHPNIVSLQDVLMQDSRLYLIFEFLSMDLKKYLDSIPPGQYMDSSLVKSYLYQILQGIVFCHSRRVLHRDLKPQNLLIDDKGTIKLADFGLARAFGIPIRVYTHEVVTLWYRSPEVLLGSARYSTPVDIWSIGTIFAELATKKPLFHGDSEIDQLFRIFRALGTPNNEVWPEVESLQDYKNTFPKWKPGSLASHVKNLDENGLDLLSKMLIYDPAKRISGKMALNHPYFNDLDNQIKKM

[5] = molecular target: Cyclin-dependent kinase 1 (Homo sapiens) (UniProt P06493); details: at 1 µM
[6] = molecular target: Cyclin-dependent kinase 2 (Homo sapiens) (UniProt P24941); details: at 0.1 µM
[7] = molecular target: Cyclin-dependent kinase 2 (Homo sapiens) (UniProt P24941); details: at 1 µM
[8] = molecular target: Cyclin-dependent kinase 2 (Homo sapiens) (UniProt P24941); details: at 0.1 µM; remark: listed apart in the source
[9] = molecular target: Cyclin-dependent kinase 2 (Homo sapiens) (UniProt P24941); details: at 1 µM; remark: listed apart in the source
[10] = molecular target: T1, CDK3/Cyclin E (Homo sapiens) (UniProt P24864+Q00526); details: at 0.1 µM
T1 sequence (P24864 whole entry, looked up): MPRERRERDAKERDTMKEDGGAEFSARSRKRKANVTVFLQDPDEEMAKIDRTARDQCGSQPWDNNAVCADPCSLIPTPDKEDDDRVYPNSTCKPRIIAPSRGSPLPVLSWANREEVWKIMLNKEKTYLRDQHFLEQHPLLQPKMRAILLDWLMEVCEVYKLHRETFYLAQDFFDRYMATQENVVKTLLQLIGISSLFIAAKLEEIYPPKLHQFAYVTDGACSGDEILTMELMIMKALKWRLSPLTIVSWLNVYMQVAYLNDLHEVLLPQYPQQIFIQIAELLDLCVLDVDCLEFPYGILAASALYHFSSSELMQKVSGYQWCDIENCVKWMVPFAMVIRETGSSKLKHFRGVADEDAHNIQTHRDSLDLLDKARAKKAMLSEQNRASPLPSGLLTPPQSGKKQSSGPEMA
T1 sequence (Q00526 whole entry, looked up): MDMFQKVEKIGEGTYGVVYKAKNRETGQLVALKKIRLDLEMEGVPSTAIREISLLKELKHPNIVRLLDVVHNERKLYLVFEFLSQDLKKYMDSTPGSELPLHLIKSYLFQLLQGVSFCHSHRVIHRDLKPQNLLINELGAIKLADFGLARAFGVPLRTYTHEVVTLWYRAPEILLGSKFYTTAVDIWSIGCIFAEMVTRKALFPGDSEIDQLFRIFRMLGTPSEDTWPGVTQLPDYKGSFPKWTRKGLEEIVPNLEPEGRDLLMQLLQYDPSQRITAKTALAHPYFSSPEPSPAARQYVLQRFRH

[11] = molecular target: T1, CDK3/Cyclin E (Homo sapiens); details: at 1 µM
[12] = molecular target: Cyclin-dependent kinase 4 (Homo sapiens) (UniProt P11802); details: at 0.1 µM
Sequence of Cyclin-dependent kinase 4 (Homo sapiens) (P11802 whole entry): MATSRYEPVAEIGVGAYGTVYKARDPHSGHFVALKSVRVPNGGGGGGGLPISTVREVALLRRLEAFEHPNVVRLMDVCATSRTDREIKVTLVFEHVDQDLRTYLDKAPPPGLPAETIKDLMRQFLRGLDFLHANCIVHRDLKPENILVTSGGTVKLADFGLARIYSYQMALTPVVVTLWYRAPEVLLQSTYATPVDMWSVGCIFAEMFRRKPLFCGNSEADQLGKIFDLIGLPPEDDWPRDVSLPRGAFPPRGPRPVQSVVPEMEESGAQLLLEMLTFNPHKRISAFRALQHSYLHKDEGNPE

[13] = molecular target: Cyclin-dependent kinase 4 (Homo sapiens) (UniProt P11802); details: at 1 µM
[14] = molecular target: Cyclin-dependent kinase 5 (Homo sapiens) (UniProt Q00535); details: at 0.1 µM
Sequence of Cyclin-dependent kinase 5 (Homo sapiens) (Q00535 whole entry, looked up): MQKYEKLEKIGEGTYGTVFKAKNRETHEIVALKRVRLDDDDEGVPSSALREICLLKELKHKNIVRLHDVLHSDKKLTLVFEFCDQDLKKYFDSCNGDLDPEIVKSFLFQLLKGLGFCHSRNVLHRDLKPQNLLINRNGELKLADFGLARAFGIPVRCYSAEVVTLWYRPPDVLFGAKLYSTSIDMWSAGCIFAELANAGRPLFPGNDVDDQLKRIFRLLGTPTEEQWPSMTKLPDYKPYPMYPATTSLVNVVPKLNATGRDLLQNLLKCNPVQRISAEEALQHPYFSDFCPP

[15] = molecular target: Cyclin-dependent kinase 5 (Homo sapiens) (UniProt Q00535); details: at 1 µM
[16] = molecular target: Cyclin-dependent kinase 6 (Homo sapiens) (UniProt Q00534); details: at 0.1 µM
Sequence of Cyclin-dependent kinase 6 (Homo sapiens) (Q00534 whole entry): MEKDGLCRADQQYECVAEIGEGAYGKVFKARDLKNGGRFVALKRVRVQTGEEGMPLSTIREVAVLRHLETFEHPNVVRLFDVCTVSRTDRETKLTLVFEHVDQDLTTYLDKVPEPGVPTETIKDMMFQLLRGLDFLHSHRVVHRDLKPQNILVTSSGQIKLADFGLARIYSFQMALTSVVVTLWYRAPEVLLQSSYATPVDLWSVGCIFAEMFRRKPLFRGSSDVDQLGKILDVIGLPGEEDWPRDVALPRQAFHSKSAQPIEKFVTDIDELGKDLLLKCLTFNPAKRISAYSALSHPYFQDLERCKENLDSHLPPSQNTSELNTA

[17] = molecular target: Cyclin-dependent kinase 6 (Homo sapiens) (UniProt Q00534); details: at 1 µM
[18] = molecular target: Dual specificity protein kinase CLK2 (Homo sapiens) (UniProt P49760); details: at 0.1 µM
Sequence of Dual specificity protein kinase CLK2 (Homo sapiens) (P49760 whole entry, looked up): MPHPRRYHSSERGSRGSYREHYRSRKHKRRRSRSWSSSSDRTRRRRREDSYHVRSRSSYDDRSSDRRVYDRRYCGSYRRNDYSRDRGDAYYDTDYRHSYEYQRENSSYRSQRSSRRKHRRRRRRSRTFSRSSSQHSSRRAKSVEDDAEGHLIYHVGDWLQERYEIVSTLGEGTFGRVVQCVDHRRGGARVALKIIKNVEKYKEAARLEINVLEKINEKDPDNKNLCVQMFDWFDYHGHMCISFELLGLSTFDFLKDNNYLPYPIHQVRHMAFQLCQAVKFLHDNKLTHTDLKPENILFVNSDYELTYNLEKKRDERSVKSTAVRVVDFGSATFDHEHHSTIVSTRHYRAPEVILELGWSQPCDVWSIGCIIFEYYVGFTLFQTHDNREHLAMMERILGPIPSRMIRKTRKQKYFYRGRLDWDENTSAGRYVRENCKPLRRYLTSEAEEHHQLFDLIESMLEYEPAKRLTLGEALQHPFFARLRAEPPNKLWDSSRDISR

[19] = molecular target: Dual specificity protein kinase CLK2 (Homo sapiens) (UniProt P49760); details: at 1 µM
[20] = molecular target: Dual specificity protein kinase CLK3 (Homo sapiens) (UniProt P49761); details: at 0.1 µM
Sequence of Dual specificity protein kinase CLK3 (Homo sapiens) (P49761 whole entry, looked up): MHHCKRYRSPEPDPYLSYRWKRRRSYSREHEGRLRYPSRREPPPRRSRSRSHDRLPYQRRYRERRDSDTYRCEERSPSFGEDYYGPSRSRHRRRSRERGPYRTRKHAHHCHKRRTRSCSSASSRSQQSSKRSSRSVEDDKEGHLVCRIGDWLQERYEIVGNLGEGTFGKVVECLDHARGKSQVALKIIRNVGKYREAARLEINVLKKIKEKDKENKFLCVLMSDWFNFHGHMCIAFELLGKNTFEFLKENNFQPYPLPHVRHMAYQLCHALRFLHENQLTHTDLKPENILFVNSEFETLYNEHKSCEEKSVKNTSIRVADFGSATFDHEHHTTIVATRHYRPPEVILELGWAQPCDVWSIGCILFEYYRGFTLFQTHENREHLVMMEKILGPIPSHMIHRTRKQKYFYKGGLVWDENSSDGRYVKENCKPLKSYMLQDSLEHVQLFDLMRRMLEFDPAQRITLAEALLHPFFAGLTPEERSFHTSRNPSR

Sequence of Casein kinase I isoform gamma-3 (Homo sapiens) (Q9Y6M4 whole entry, looked up, canonical isoform): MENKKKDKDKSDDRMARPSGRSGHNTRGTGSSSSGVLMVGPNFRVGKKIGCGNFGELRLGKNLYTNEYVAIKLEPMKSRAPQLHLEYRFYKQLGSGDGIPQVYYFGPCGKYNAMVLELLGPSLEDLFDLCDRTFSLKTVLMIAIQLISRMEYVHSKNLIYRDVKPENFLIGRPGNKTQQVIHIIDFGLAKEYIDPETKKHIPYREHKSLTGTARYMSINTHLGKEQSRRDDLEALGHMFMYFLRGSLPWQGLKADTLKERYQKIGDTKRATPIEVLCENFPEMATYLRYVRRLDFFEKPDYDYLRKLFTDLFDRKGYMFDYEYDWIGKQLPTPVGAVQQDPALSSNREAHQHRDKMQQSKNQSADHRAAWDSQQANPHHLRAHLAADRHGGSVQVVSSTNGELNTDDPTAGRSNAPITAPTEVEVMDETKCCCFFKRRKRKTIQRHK
Sequence of Casein kinase I isoform gamma-2 (Homo sapiens) (P78368 whole entry, looked up, canonical isoform): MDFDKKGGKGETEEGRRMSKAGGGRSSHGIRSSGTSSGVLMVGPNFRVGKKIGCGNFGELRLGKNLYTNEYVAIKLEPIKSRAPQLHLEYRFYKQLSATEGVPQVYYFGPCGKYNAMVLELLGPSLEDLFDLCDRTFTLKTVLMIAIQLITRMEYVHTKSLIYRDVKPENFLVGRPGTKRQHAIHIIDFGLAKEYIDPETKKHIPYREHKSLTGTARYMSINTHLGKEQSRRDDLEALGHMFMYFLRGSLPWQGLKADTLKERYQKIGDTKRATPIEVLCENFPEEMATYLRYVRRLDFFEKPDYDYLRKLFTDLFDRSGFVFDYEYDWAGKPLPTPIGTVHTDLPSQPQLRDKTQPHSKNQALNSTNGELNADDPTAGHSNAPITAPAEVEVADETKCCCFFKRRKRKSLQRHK

SMILES	inhibition [1]	inhibition [2]	inhibition [3]	inhibition [4]	inhibition [5]	inhibition [6]	inhibition [7]	inhibition [8]	inhibition [9]	inhibition [10]	inhibition [11]	inhibition [12]	inhibition [13]	inhibition [14]	inhibition [15]	inhibition [16]	inhibition [17]	inhibition [18]	inhibition [19]	inhibition [20]
FC(F)(F)c1cccc(-c2nn3ncccc3c2-c2ccnc(Nc3ccc4c(c3)OCCO4)n2)c1	3.28%	1.54%	4.56%	1.58%	3.23%	1.29%	0.77%	4.14%	4.5%	1.7%	-0.03%	2.66%	4.56%	1.65%	2.11%	-1.79%	2.39%	1.11%	0.64%	0.73%
Fc1ccc(-c2nn3ccccc3c2-c2ccncc2)cc1	7.48%	0.7%	15.1%	0.74%	1.96%	2.05%	2.06%	1.19%	2.02%	0.78%	-1.11%	1.37%	2.18%	0.46%	0.96%	-1.88%	2.7%	0.24%	1.47%	0.63%
CNC(=O)c1cncc(/C=C/c2ccccc2Cl)c1	-0.77%	0.25%	-0.89%	0.47%	3.2%	0.6%	-0.73%	-0.47%	0.52%	0.31%	-0.07%	-1.43%	-0.33%	0.19%	2%	2.81%	-1.1%	-0.38%	0.35%	-0.85%
COc1ccc(-c2cc(-c3c[nH]nc3-c3ccccn3)ccn2)cc1	5.19%	3.68%	6.59%	0.11%	1.79%	1.84%	7.74%	4.73%	5.82%	2.59%	0.46%	2.18%	1.82%	1.02%	1.41%	4.13%	-0.9%	0.77%	0.26%	3.07%
CN1CCC(n2cnc(-c3ccc(F)cc3)c2-c2ccnc(Nc3ccccc3)n2)CC1	35.2%	12.4%	61.7%	0.37%	2.52%	0.89%	-0.3%	1.14%	2.14%	2.38%	-2.19%	1.36%	2.55%	0.25%	1%	3.89%	0.2%	1.64%	1.56%	0.75%
COc1cc(/C=N/Nc2ncnc3[nH]ncc23)ccc1O	25.1%	3.84%	20%	2.77%	15.8%	3.26%	28.3%	4.7%	13.9%	1.56%	6.95%	2.99%	5.18%	2.93%	16.3%	10.4%	15.9%	2.37%	28.6%	2.85%
Nc1nc(-c2ccc(F)cc2)c(-c2ccc3ncccc3n2)s1	8.8%	4.7%	16.9%	3.94%	8.07%	3.61%	0.25%	6.09%	10.7%	3.73%	1.75%	6.95%	9.34%	4.02%	7.28%	4.34%	7.53%	2.98%	8.8%	3.31%
c1ccc(-c2nc3n(c2-c2ccc4c(c2)OCO4)CCC3)nc1	1.81%	0.57%	4.18%	0.17%	1.42%	1.58%	-5.6%	2.41%	3.84%	2.37%	0.43%	2.02%	2.7%	0.64%	1.86%	-1.72%	3.55%	0.44%	-1.18%	3.62%
